Experimental data from article PMC7862700, “An all-to-all approach to the identification of sequence-specific readers for epigenetic DNA modifications on cytosine”.

Legend:
Assay in all cases: DAPPL (digital affinity profiling via proximity ligation, sequencing); 10 mM Tris-HCl pH 7.5, 50 mM NaCl, 1 mM DTT, 4% glycerol, room temperature, 30 min; GST-TFs on glutathione beads, 16-mer random dsDNA library, 0.1% formaldehyde crosslink after washing; high values mean tight binding
FEV = molecular target: T1, FEV (Homo sapiens, UniProt Q99581 1-238); details: protein: recombinant; tags: N-terminal GST; dsDNA, one strand shown
T1 sequence: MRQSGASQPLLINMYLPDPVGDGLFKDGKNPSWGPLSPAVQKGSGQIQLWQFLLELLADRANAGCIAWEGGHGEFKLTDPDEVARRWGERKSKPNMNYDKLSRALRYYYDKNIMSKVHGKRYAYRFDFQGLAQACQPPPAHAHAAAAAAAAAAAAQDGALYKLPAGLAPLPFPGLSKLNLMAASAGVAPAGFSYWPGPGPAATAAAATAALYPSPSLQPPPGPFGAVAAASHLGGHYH
How it was run: (§1)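 Human transcription factors were made in yeast as GST fusions, captured on glutathione beads and barcoded with DNA. With a tag-only sample included, the pool was incubated with 200 nmole of a random double-stranded 16-mer DNA library in Tris/NaCl/DTT/glycerol buffer at room temperature for 30 min, then crosslinked with 0.1% formaldehyde after washing, ligated by proximity, amplified and sequenced. For binding signal, each hexamer's read frequency for a factor is divided by its frequency for the tag-only sample.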

ETV5 = ETV5 (Homo sapiens, UniProt P41161 1-510); details: protein: recombinant; tags: N-terminal GST; dsDNA, one strand shown
How it was run: as §1

HSF1 = HSF1 (Homo sapiens, UniProt Q00613 1-529); details: protein: recombinant; tags: N-terminal GST; chain copies: 3; dsDNA, one strand shown
How it was run: as §1

SPIC = molecular target: T2, SPIC (Homo sapiens, UniProt Q8N5J4 1-248); details: protein: recombinant; tags: N-terminal GST; dsDNA, one strand shown
T2 sequence: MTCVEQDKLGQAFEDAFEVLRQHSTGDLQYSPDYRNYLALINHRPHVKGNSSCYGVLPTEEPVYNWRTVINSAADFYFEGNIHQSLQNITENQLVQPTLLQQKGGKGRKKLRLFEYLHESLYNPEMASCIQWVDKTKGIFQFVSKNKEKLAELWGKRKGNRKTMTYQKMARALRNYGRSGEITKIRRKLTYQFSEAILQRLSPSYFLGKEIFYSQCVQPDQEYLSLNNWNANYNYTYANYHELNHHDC
How it was run: as §1

ELF4 = ELF4 (Homo sapiens, UniProt Q99607 1-663); details: protein: recombinant; tags: N-terminal GST; dsDNA, one strand shown
How it was run: as §1

ELK4 = molecular target: T3, ELK4 (Homo sapiens, UniProt P28324-2 1-405); details: protein: recombinant; tags: N-terminal GST; dsDNA, one strand shown
T3 sequence: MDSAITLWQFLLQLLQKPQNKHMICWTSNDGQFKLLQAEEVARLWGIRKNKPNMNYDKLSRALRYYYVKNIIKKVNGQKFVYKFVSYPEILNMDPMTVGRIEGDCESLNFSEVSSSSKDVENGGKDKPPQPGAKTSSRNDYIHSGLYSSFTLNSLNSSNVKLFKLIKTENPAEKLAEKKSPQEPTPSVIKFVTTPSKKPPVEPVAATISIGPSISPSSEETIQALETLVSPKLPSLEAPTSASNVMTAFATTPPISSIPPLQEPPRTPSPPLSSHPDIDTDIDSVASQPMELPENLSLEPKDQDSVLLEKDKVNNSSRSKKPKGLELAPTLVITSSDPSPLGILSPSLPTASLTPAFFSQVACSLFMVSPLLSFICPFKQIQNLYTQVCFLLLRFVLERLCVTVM
How it was run: as §1

ETV2 = molecular target: T4, ETV2 (Homo sapiens, UniProt O00321 1-342); details: protein: recombinant; tags: N-terminal GST; dsDNA, one strand shown
T4 sequence: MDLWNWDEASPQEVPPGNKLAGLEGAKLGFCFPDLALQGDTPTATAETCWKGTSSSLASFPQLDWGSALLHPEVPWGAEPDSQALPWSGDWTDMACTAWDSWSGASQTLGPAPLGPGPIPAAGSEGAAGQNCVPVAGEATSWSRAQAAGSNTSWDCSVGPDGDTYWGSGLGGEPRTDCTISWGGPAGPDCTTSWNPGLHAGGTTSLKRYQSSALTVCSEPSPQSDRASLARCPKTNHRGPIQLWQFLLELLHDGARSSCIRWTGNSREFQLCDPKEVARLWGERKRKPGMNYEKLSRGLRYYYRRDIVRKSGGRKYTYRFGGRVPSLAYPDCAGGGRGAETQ
How it was run: as §1

ELF3 = molecular target: T5, ELF3 (Homo sapiens, UniProt P78545 1-371); details: protein: recombinant; tags: N-terminal GST; dsDNA, one strand shown
T5 sequence: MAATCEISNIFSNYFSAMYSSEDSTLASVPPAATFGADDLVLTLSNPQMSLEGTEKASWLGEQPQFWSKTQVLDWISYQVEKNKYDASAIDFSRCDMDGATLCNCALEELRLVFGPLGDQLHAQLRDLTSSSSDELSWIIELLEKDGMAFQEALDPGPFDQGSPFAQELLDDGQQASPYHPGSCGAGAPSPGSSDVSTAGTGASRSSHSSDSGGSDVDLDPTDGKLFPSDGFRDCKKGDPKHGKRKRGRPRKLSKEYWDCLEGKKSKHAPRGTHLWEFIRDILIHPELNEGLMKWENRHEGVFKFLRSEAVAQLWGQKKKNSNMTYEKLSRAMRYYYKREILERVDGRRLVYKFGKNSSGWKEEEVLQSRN
How it was run: as §1

CRX = CRX (Homo sapiens, UniProt O43186 1-299); details: protein: recombinant; tags: N-terminal GST; dsDNA, one strand shown
How it was run: as §1

ETV1 = ETV1 (Homo sapiens, UniProt P50549 1-477); details: protein: recombinant; tags: N-terminal GST; dsDNA, one strand shown
How it was run: as §1

ERF = molecular target: T6, ERF (Homo sapiens, UniProt P50548 1-548); details: protein: recombinant; tags: N-terminal GST; dsDNA, one strand shown
T6 sequence: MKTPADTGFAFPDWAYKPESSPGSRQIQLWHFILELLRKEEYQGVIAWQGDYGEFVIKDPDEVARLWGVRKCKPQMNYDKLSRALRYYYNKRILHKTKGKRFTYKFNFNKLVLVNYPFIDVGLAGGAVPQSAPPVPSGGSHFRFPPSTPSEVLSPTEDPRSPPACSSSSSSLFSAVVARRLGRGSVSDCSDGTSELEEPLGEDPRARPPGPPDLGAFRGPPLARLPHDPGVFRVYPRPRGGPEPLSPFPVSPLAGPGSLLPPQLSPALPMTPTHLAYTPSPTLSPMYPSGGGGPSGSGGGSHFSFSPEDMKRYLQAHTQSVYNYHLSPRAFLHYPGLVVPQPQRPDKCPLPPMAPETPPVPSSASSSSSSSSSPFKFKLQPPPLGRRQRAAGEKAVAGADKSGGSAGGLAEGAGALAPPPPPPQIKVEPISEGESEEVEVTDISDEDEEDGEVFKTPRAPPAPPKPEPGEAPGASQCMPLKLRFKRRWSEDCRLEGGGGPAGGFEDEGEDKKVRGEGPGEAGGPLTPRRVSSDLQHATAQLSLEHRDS
How it was run: as §1

ETV3L = molecular target: T7, ETV3L (Homo sapiens, UniProt Q6ZN32 1-361); details: protein: recombinant; tags: N-terminal GST; dsDNA, one strand shown
T7 sequence: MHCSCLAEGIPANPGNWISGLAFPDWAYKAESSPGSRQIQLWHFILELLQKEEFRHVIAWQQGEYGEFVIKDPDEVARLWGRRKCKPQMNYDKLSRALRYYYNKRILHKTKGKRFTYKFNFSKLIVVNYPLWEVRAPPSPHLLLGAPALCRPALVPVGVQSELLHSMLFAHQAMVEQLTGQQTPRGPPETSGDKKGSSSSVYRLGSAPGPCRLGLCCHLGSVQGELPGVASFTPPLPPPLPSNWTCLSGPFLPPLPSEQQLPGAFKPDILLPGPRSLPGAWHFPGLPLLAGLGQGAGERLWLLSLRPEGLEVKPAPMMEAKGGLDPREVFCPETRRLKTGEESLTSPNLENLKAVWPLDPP
How it was run: as §1

ETS2 = molecular target: T8, ETS2 (Homo sapiens, UniProt P15036 1-469); details: protein: recombinant; tags: N-terminal GST; dsDNA, one strand shown
T8 sequence: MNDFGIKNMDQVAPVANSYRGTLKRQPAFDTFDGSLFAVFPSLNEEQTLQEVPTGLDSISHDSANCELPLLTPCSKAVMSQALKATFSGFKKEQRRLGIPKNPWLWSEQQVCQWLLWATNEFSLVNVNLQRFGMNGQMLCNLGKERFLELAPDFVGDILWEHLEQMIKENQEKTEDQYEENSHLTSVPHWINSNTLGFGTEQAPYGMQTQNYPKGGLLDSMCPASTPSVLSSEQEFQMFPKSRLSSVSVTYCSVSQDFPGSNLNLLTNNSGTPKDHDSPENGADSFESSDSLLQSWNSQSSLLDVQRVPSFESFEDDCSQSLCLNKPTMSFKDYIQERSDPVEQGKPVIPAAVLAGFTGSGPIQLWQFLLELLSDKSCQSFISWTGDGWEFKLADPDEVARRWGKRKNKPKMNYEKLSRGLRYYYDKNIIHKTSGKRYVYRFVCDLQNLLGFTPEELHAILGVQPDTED
How it was run: as §1

SPDEF = molecular target: T9, SPDEF (Homo sapiens, UniProt O95238 1-335); details: protein: recombinant; tags: N-terminal GST; dsDNA, one strand shown
T9 sequence: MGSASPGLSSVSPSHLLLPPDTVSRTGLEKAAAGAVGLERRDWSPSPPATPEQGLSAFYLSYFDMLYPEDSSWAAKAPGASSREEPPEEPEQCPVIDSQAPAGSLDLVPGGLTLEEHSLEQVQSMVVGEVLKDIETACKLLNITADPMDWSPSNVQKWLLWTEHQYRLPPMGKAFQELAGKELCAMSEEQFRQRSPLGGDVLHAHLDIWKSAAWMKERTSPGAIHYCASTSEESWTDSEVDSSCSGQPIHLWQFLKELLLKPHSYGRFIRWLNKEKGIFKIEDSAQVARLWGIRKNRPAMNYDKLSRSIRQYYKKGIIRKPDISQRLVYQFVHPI
How it was run: as §1

ETV7 = molecular target: T10, ETV7 (Homo sapiens, UniProt Q9Y603 1-341); details: protein: recombinant; tags: N-terminal GST; dsDNA, one strand shown
T10 sequence: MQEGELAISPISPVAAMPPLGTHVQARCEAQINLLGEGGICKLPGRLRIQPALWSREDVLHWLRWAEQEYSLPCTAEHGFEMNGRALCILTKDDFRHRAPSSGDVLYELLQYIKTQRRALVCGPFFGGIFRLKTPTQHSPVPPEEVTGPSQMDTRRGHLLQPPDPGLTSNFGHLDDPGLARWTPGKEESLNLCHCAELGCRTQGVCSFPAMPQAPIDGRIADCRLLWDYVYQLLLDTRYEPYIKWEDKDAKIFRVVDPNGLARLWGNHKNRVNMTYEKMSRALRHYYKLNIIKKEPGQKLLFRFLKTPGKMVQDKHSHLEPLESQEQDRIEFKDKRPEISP
How it was run: as §1

ELF5 = molecular target: T11, ELF5 (Homo sapiens, UniProt Q9UKW6-2 1-255); details: protein: recombinant; tags: N-terminal GST; dsDNA, one strand shown
T11 sequence: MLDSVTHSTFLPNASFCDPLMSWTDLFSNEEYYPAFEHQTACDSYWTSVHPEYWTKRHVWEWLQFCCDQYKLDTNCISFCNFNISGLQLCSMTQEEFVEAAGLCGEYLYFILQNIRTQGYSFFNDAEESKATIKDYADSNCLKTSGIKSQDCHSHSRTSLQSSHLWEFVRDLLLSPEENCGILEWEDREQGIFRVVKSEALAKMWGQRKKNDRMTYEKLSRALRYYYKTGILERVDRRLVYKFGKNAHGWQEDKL
How it was run: as §1

ETV3 = molecular target: T12, ETV3 (Homo sapiens, UniProt P41162-2 1-143); details: protein: recombinant; tags: N-terminal GST; dsDNA, one strand shown
T12 sequence: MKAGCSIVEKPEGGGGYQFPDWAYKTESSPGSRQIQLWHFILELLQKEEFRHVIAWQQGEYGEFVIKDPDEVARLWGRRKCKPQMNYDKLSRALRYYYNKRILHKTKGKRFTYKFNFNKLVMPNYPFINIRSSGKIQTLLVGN
How it was run: as §1

ETV6 = ETV6 (Homo sapiens, UniProt P41212 1-452); details: protein: recombinant; tags: N-terminal GST; dsDNA, one strand shown
How it was run: as §1

Chain of CRX (O43186 whole entry): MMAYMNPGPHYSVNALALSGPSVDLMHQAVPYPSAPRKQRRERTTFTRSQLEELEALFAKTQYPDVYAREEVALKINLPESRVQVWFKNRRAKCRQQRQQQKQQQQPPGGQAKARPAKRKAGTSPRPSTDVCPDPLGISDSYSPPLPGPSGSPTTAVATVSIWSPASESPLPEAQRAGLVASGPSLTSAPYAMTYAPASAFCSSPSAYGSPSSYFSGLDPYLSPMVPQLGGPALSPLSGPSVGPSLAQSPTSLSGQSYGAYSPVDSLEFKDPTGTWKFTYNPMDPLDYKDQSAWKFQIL
Chain of HSF1 (Q00613 whole entry): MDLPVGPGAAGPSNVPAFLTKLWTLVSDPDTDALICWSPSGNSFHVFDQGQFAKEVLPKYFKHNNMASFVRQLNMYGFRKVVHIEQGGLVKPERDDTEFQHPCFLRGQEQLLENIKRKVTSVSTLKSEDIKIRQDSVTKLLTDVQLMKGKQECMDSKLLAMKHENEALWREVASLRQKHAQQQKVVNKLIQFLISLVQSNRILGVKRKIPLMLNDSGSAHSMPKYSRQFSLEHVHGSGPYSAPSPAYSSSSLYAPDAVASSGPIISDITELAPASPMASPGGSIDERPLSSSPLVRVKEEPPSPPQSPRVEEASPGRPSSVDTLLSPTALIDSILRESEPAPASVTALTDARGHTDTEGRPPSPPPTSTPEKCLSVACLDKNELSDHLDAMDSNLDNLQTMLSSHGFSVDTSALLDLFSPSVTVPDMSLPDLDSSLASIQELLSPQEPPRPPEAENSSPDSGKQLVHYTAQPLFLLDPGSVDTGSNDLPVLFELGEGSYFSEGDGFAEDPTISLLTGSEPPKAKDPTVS
Chain of ETV5 (P41161 whole entry): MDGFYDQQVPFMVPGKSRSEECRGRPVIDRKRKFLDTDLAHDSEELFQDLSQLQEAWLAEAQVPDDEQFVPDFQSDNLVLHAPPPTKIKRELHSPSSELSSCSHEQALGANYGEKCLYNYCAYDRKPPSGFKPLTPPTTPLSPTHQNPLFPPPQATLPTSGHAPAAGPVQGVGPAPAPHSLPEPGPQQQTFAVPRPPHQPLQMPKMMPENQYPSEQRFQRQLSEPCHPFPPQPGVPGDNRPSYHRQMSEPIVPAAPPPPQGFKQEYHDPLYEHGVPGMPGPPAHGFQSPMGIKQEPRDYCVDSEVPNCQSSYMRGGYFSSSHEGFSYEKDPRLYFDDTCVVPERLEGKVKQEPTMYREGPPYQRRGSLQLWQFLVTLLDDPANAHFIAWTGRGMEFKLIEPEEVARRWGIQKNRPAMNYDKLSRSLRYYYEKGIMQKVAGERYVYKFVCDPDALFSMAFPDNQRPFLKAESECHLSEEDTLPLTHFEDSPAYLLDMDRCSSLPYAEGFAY
Chain of ETV6 (P41212 whole entry): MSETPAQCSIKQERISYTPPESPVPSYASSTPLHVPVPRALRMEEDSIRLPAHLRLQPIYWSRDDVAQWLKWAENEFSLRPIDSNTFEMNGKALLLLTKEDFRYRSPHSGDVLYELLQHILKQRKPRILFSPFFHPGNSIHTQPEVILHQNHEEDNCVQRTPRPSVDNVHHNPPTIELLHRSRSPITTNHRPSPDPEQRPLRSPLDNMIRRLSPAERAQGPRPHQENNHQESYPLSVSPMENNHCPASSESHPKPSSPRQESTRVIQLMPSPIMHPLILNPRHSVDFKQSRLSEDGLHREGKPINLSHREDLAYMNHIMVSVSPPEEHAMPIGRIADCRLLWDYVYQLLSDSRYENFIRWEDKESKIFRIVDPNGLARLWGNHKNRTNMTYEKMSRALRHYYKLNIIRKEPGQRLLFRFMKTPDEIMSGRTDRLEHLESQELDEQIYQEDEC
Chain of ETV1 (P50549 whole entry): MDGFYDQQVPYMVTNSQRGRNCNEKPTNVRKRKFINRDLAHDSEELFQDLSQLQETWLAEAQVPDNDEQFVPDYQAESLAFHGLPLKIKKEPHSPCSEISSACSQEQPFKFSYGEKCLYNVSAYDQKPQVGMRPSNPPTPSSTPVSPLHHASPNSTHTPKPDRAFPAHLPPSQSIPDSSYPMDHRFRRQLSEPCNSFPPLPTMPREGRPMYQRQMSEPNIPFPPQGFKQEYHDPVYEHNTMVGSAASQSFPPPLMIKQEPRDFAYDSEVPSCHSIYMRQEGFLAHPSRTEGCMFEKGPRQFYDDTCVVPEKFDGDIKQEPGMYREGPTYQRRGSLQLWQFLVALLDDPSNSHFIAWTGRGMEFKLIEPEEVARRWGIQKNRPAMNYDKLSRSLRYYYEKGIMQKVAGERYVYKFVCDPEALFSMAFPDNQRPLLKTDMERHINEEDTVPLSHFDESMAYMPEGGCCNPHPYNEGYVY
Chain of ELF4 (Q99607 whole entry): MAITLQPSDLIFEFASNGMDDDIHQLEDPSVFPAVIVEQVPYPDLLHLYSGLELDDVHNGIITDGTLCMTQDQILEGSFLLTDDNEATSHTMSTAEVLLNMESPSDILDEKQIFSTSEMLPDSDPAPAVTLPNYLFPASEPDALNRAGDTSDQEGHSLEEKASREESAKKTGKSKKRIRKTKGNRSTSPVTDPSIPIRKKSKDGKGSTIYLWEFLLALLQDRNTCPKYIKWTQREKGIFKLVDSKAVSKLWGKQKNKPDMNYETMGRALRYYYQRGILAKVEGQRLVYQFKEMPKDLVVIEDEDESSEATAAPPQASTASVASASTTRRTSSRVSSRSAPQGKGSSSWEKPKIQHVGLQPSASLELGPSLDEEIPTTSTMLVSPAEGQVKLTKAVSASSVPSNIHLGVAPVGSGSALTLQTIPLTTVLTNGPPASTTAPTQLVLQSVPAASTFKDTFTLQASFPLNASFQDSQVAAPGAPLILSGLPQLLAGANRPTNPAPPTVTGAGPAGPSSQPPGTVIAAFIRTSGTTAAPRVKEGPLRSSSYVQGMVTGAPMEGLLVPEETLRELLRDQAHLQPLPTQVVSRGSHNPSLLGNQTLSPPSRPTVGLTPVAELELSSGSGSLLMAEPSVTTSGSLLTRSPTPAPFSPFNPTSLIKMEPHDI

With AATTGC as the sequence, how does the binding signal (FEV) read?
The binding signal was 1.39 fold enrichment (6-mer frequency, TF over GST control).

What about the binding signal (ETV5) of the same sequence?
Its binding signal is 1.43 fold enrichment (6-mer frequency, TF over GST control).

What about the binding signal (HSF1) of the same sequence?
The binding signal was 1.24 fold enrichment (6-mer frequency, TF over GST control).

And the binding signal (SPIC)?
Its binding signal is 1.2 fold enrichment (6-mer frequency, TF over GST control).

And the binding signal (ELF4)?
The binding signal was 1.36 fold enrichment (6-mer frequency, TF over GST control).

And the binding signal (ELK4)?
The binding signal was 1.29 fold enrichment (6-mer frequency, TF over GST control).

What about the binding signal (ETV2) of the same sequence?
The binding signal was 1.44 fold enrichment (6-mer frequency, TF over GST control).

And the binding signal (ELF3)?
The binding signal was 1.5 fold enrichment (6-mer frequency, TF over GST control).

And the binding signal (CRX)?
Its binding signal is 1.17 fold enrichment (6-mer frequency, TF over GST control).

And the binding signal (ETV1)?
Its binding signal is 1.35 fold enrichment (6-mer frequency, TF over GST control).

What about the binding signal (ERF) of the same sequence?
The binding signal was 1.43 fold enrichment (6-mer frequency, TF over GST control).

What about the binding signal (ETV3L) of the same sequence?
The binding signal was 1.35 fold enrichment (6-mer frequency, TF over GST control).

And the binding signal (ETS2)?
The binding signal was 1.37 fold enrichment (6-mer frequency, TF over GST control).

What about the binding signal (SPDEF) of the same sequence?
Its binding signal is 1.27 fold enrichment (6-mer frequency, TF over GST control).

What about the binding signal (ETV7) of the same sequence?
The binding signal was 1.38 fold enrichment (6-mer frequency, TF over GST control).

What about the binding signal (ELF5) of the same sequence?
The binding signal was 1.38 fold enrichment (6-mer frequency, TF over GST control).

And the binding signal (ETV3)?
The binding signal was 1.35 fold enrichment (6-mer frequency, TF over GST control).

And the binding signal (ETV6)?
Its binding signal is 1.43 fold enrichment (6-mer frequency, TF over GST control).
